From PubChem
Many of the other results were omitted from the sample, so hits are more common in it than they were.
HIV RNase H inh-1 = HIV-1 RT RNase H inhibitors, primary screen, biochemical, fluorescence; hit rate 1.9% among 65,000; RT-RNase H RNA/DNA duplex cleavage; Gag-Pol polyprotein (Human immunodeficiency virus type 1 group M subtype B (isolate …; inhibition, % at 10 µM; in the data active = inhibition above about 50%
HIV RNase H inh-2 = HIV-1 RT RNase H inhibitors, retest, confirmation, biochemical; Recombinant RT RNase H, fluorescent RNA/DNA duplex cleavage; inhibition, % at 10 µM; shares compounds with HIV RNase H inh-1; hit rate 39% among 1,000; in the data active = inhibition above about 48%
A number is an active result; n = inactive; u = inconclusive.

SMILES | HIV RNase H inh-1 | others
CCCc1cc(C(=O)Nc2cccc(C(C)=O)c2)no1 | n
CCOC(=O)c1c(N)ssc1=S | 85.0 | HIV RNase H inh-2=u
CCOC(=O)c1c(C)[nH]c(C(=O)CSc2nc3ccccc3o2)c1C | 90 | HIV RNase H inh-2=69
CC1(C)CC2CC(C)(CN2C(=O)c2cc(-c3ccccc3O)on2)C1 (configuration not stated) | n
CC(=O)N1CCc2c(sc(NC(=O)CN3C(=O)CCC3=O)c2C(N)=O)C1 | n
Nc1c(C(=O)NC2CCCC2)sc2nc(-c3cccs3)ccc12 | n
CCOC(=O)Nc1sc(C)nc1-c1ccccc1 | n
O=C1N2CCSC2=NC1(NS(=O)(=O)c1ccccc1)C(F)(F)F (configuration not stated) | n
CCCc1cc(C(=O)Nc2sc(C)c(C)c2C(=O)OCC)no1 | 86.3 | HIV RNase H inh-2=67.5
O=C(NC1CCS(=O)(=O)C1)c1ccccc1C(=O)c1ccccc1 (configuration not stated) | n
CC1CC(C)CN(S(=O)(=O)c2ccc(C(=O)Nc3nnc(-c4cccs4)o3)cc2)C1 (configuration not stated) | 74 | HIV RNase H inh-2=u
COc1ccc(CCNC(=O)c2ccn[nH]2)cc1OC | n
CCOC(=O)c1c(NC(=O)OC)sc2c1CCC2 | n
CC(C)CCN(C)C1CCN(C(=O)Nc2c(F)cccc2F)CC1 | n
CC(C)OC(=O)CSc1nnc(-c2ccncc2)n1N | n
CCOC(=O)c1c(N)sc(=S)c2c1CCC2 | n
Cc1cc(C)c2cc(C#N)c(SCC(=O)NCC3CCCO3)nc2c1 (configuration not stated) | n
CCN1CCCC1CN(Cc1cc2ccc(C)c(C)c2[nH]c1=O)C(=O)Nc1ccccc1OC (configuration not stated) | n
CCOC(=O)c1sc(N)nc1-c1ccccc1 | 70.8 | HIV RNase H inh-2=n
COc1nc(-c2ccc(Cl)cc2)ccc1-c1noc(-c2ccncc2)n1 | 63.9 | HIV RNase H inh-2=n
CCOC(=O)c1c(NC(=O)c2cc(C3CC3)on2)sc2c1CCCC2 | 84.5 | HIV RNase H inh-2=94.1
CCOC(=O)c1c(C)[nH]c(C(=O)Cn2nnc(-c3ccccc3)n2)c1C | n
CCc1c(C)nc(N)n2c(SCC(=O)N3CCN(c4ccccc4F)CC3)nnc12 | n
CCSc1nnc(NC(=O)CSc2nc3c(c(=O)n2-c2ccccc2OC)SCC3)s1 | n
Cc1nc(N2CCc3ccccc32)[nH]c(=O)c1CCC(C)C | n
SMILES | HIV RNase H inh-1 | others
CCN(CC)c1ccc(CC2C(=O)N(C)C(=O)N(C)C2=O)cc1 | n
CCOC(=O)c1c(N)sc(C(=O)N2CCCCCC2)c1C | n
Cc1ccc(C)c(S(=O)(=O)Nc2ccc(O)cc2)c1 | n
O=C(c1ccc(C(=O)N2CCOCC2)nc1)N1CCOCC1 | n
O=C(O)CSc1nc2ccccc2o1 | n
O=C(NCC(=O)N(c1ccc(F)cc1)C(C(=O)NCC1CCCO1)c1ccccc1)c1ccco1 (configuration not stated) | 57 | HIV RNase H inh-2=n
C=CCOc1ccc(CC2C(=O)N(C)C(=O)N(C)C2=O)cc1 | 55.6 | HIV RNase H inh-2=87.9
O=C1CC(N2CCN(C3CC(=O)N(CCc4ccccc4)C3=O)CC2)C(=O)N1CCc1ccccc1 (configuration not stated) | n
CCOc1ccccc1N1CCN(S(=O)(=O)CC)CC1 | 53.0 | HIV RNase H inh-2=n
O=C(O)c1cc(S(=O)(=O)Nc2ccc3oc(=O)sc3c2)ccc1O | 82.3 | HIV RNase H inh-2=63.7
Cc1ccc(NC(=O)CSc2nnc(Cn3cnc4ccccc43)o2)cc1 | n
O=C(CC1Nc2ccccc2NC1=O)NC1CCCCC1 (configuration not stated) | n
CCc1ccc(NC(=O)N(CCCN2CCOCC2)C(C)c2cc3cccc(OC)c3o2)cc1 (configuration not stated) | n
O=C(O)C1C2C=CC(C2)C1C(=O)NC1CCS(=O)(=O)C1 (configuration not stated) | n
C=CCn1c(SCC(N)=O)nnc1-c1ccccc1O | n
CC1CCc2cccc3c2N1c1cc(C#N)c(C#N)cc1O3 (configuration not stated) | n
Cc1nnc(SCC(=O)NCCc2ccccc2)[nH]c1=O | n
CS(=O)(=O)N(CC(=O)N1CCN(c2ccccc2F)CC1)c1cccc(C(F)(F)F)c1 | n
Cc1ccc(Nc2nc(N)nc(CN3CCN(C(=O)c4ccco4)CC3)n2)cc1Cl | n
CCOc1ccc(C(C)(C)C)cc1S(=O)(=O)N1CCOCC1 | n
O=C1CC(N2CCN(c3ccc(O)cc3)CC2)C(=O)N1Cc1cccs1 (configuration not stated) | 80.7 | HIV RNase H inh-2=n
CCc1c(C)sc(NC(=O)c2cc(C3CC3)on2)c1C#N | n
CCSc1ccc2nnc(-c3ccc(F)cc3)n2n1 | n
CC(=C1C(=O)c2ccccc2C1=O)N1CCC(C(N)=O)(N2CCCCC2)CC1 | n
CCOC(=O)c1c(NC(=O)c2csc(C)c2)sc(C(C)=O)c1C | n
SMILES | HIV RNase H inh-1 | others
Nc1cc(C(=O)O)ccc1Nc1ccc(F)c(F)c1 | n
COc1ccccc1OCCn1c(CO)nc2ccccc21 | n
O=C(COC(=O)C1CC(=O)N(c2ccc3c(c2)OCCO3)C1)Nc1ccc2c(c1)CCC2 (configuration not stated) | n
Cc1ccc(C)c(NC2=NS(=O)(=O)c3ccccc32)c1 | n
O=C(COc1ccc(Cl)cc1)Nc1ccccc1C(=O)NCc1ccco1 | n
Nc1c(C(=O)Nc2ccc(F)cc2)sc2nc(-c3ccco3)ccc12 | 88.5 | HIV RNase H inh-2=n
Cc1c(C(N)=O)sc(N)c1C(=O)OC(C)C | 83.5 | HIV RNase H inh-2=n
CCOC(=O)c1c(NC(=O)c2cc(C3CC3)on2)sc(C(C)=O)c1C | 68.0 | HIV RNase H inh-2=n
CCOC(=O)c1c(N)nn(C(=O)C(C)C)c1-c1ccccc1 | n
COc1ccc(-c2cc(N)n(S(=O)(=O)c3c(F)c(F)c(F)c(F)c3F)n2)cc1OC | n
CC1(C)Oc2ccc(C(=O)NC3CCCC3)cc2N(CC(=O)NC2CCCCC2)C1=O | 72.9 | HIV RNase H inh-2=n
Cc1cc(NC(=O)CSc2nc3c(c(-c4cccnc4)c2C#N)CCC3)no1 | n
COc1ccccc1OCC(=O)NC1CCCCCC1 | n
Oc1ccc2[nH]cnc2c1CN1CCCCC1 | n
OCC#Cc1cnc2ccccc2c1 | n
COc1ccc(S(=O)(=O)N2CCCN(S(=O)(=O)c3ccc(OC)cc3C)CC2)c(C)c1 | n
CCC(=O)Nc1sc2c(c1C(N)=O)CCC2 | n
CCn1c(SCC(N)=O)nnc1-c1ccc(OC)c(OC)c1 | n
COc1cc(/C=C/C2=NC(=O)C(C)(C)O2)ccc1O | n
CCc1ccc(C2CC(c3ccc(C)cc3)n3nc(N)nc3N2)cc1 (configuration not stated) | n
CC(=O)c1cccc(NC(=O)c2cc(-c3ccc(C)cc3)on2)c1 | 52.3 | HIV RNase H inh-2=56.8
COc1ccccc1NC(=O)C1=C(C)NC2=C(C(=O)CCC2)C1c1ccc2c(c1)OCO2 (configuration not stated) | n
COc1ccc(N2CCN(Cc3nc4c(c(=O)[nH]c(=O)n4C)n3CC(C)=O)CC2)cc1 | n
COc1cccc(Oc2cncnc2-c2ccc(OC)cc2O)c1 | n
CC1(C)CC(=O)C(CCC(=O)c2ccccc2)C(C)(C)N1 (configuration not stated) | n
SMILES | HIV RNase H inh-1 | others
CCOC(=O)CN1C(=O)C(O)(CC(=O)c2cccc(OC)c2)c2ccccc21 (configuration not stated) | n
COc1ccc(NC(=O)c2cc(C)on2)cc1OC | n
COc1cccc(OC)c1OCCCc1c(C)n[nH]c1C | n
O=C(NC1CCCCCC1)c1cccs1 | n
Cc1noc(C)c1C(=O)Nc1sc2c(c1C(N)=O)CCCCC2 | n
CCC1Oc2ccc(C)cc2N(Cc2cccc(C)c2)C1=O (configuration not stated) | n
N#CCC(=O)Nc1sc2c(c1C(N)=O)CCCC2 | n
